USP28 inh: blocks human USP28 ubiquitin-rhodamine cleavage; inhibition, % at 25 µM; Q96RU2; 47,000 compounds, 3% hits; purified USP28, Ub-rhodamine cleavage fluorescence, 30 min
USP17 inh: inhibitors of human USP17 deubiquitinase; A8MUK1; purified USP17, Ub-rhodamine cleavage fluorescence, 3 h; inhibition, % at 50 µM; 47,000 compounds, 6.5% hits
USP10 inh: inhibitors of human USP10 deubiquitinase | 47,000 compounds, 1.1% hits | purified USP10, Ub-rhodamine fluorescence, 60 min | AID 1645856 | inhibition, % at 20 µM
Target sequence (Q14694 whole entry, looked up): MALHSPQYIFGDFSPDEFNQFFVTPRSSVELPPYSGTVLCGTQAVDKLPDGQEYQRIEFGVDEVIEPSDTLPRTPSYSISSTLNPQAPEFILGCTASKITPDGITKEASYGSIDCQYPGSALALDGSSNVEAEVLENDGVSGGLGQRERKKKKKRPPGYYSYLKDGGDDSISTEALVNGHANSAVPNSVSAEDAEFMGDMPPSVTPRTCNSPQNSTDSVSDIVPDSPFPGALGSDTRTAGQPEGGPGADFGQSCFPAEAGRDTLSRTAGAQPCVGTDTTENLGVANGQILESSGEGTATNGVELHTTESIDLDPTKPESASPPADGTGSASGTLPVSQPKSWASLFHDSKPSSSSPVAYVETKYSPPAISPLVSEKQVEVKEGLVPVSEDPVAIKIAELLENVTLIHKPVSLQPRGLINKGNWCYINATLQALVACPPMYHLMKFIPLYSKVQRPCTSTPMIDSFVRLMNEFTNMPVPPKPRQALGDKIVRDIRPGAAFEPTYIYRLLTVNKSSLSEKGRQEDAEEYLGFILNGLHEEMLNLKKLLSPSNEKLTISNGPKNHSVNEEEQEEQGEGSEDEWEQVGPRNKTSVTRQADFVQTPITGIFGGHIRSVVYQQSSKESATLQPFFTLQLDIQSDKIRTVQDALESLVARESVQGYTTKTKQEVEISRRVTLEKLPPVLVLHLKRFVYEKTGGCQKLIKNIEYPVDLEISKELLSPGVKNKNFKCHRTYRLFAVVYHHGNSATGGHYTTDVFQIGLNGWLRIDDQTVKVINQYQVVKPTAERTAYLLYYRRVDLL
USP8 inh: inhibitors of human USP8 deubiquitinase; P40818; purified USP8, Ub-rhodamine cleavage fluorescence, 30 min; inhibition, % at 20 µM; 47,000 compounds, 4.2% hits
USP7 inh: blocks human USP7 ubiquitin-rhodamine cleavage | 47,000 compounds, 0.3% hits | inhibition, % at 20 µM | Q93009 | purified USP7, Ub-rhodamine cleavage fluorescence
USP30 block: blocks human USP30 ubiquitin-rhodamine cleavage; purified USP30, Ub-rhodamine cleavage fluorescence; inhibition, % at 25 µM; 47,000 compounds, 5.3% hits; AID 1645860
Active calls of the source: *; i = inactive; · = no result given. Only some compounds are listed: those with a hit (about 13% of all), similar ones and a draw of the others. Rule as the data show it: active = inhibition above about 30%; inactive = the rest.

SMILES | USP28 inh | USP17 inh | USP10 inh | USP8 inh | USP7 inh | USP30 block
O=C1COc2ccc(NC(=O)N3CCN(c4ncc(C(F)(F)F)cc4Cl)CC3)cc2N1 | 19 | 16 | 4 | 10 | 9 | 26
COc1ccc(NS(=O)(=O)c2ccc3c(c2)NC(=O)CO3)cc1OC | 0 | 0 | 1 | 1 | 4 | 5
COc1ccc(-c2ncc(NC(=O)C3CC3)cn2)cc1 | -2 | 0 | -1 | -62 | 2 | 12
CCc1ccc(-n2c(C)cc(/C=C3\C(=N)N4N=CSC4=NC3=O)c2C)cc1 | -136 | 46* | 40* | 62* | -180 | -433
N#C/C(=C\c1cn(CCC(N)=O)c2ccccc12)c1nc2ccccc2[nH]1 | -23 | 40* | -2 | -15 | 3 | -130
O=S(=O)(c1ccc2nc(NC3CCCC3)cnc2c1)N1CCCCC1 | -30 | -19 | -7 | -14 | -2 | -123
C[C@]12CN(Cc3cccc4cccnc34)C[C@H]1NC(=O)c1ccccc1C2=O | 0 | 18 | 0 | 44* | 1 | -5
CCC1(c2ccc(F)cc2)NC(=O)N(CC(=O)NCc2ccccc2)C1=O (centres undefined) | 7 | 4 | 0 | 2 | -7 | 19
O=C(COC(=O)c1ccc(Cl)cc1)Nc1ccc2[nH]c(=O)[nH]c2c1 | 31* | 14 | 8 | 34* | 12 | 74*
CCc1ccc(NC(=O)COc2ccc(-c3nc(CC)no3)cc2)cc1 | 2 | 20 | 4 | -17 | 4 | 26
CCc1noc(-c2ccc(OCC(=O)Nc3ccc(C)cc3C)cc2)n1 | 5 | 51* | 6 | 1 | 5 | 15
O=c1c2cnc3nc(-c4ccncc4)nn3c2ccn1CC1CCCO1 (centres undefined) | 0 | 0 | -3 | 19 | -2 | 13
COC(=O)CNC(=O)C1c2ccccc2C(=O)N(c2ccccc2)C12CCCCC2 (centres undefined) | -7 | -6 | -1 | -42 | 1 | 6
CN(Cc1cc2ccccc2[nH]c1=O)C(=O)c1ccc(Cl)cc1 | 6 | -2 | 0 | 2 | 0 | 3
Cn1c(=O)n(CC(=O)NCc2cccc(F)c2)c2cccnc21 | · | -1 | -3 | -6 | -1 | ·
O=C1CCSc2ccccc2N1Cc1ccc([N+](=O)[O-])cc1 | 29 | 1 | 5 | -106 | -59 | 33*
CC(=O)Nc1ccc(C(=O)N[C@@H]2c3ccccc3[C@@H]3CN(C(C)=O)C[C@H]23)cc1 | -5 | 1 | 0 | -16 | -4 | -11
CCc1ccc(-c2nc(SCC(=O)c3c(N)n(C4CC4)c(=O)[nH]c3=O)n[nH]2)cc1 | -59 | 44* | -9 | 36* | 2 | -242
CCCCNC(=O)c1cc2cn(C3CC3)cc2s1 | -21 | 41* | -4 | 78* | -24 | -128
O=C(Nc1c2c(nn1-c1ccc([N+](=O)[O-])cc1)CSC2)c1c(F)cccc1F | 5 | 27 | 34* | 0 | 0 | 27
Cn1c(=O)cc(SCC(=O)NC2CCN(Cc3ccccc3)CC2)c2ccc(Cl)cc21 | 18 | 34* | -1 | -3 | -4 | 50*
COc1ccc(Cl)cc1S(=O)(=O)N1CCN=C1N1CCN(C)CC1 | 5 | 7 | 3 | 7 | 7 | 19
Cc1ccc(CNc2cc(-n3ccnc3)ncn2)cc1C | 5 | · | 1 | 4 | 2 | 12
CC(=O)Nc1ccc(C(=O)N2CCC3(CC2)CO[C@@H]([C@@]2(C)CC[C@H](O)C(C)(C)O2)C3)cc1 | 12 | · | -3 | 21 | 8 | 16
CCN1CCN(C(=O)c2cc3occc3c(Nc3ccc(OC)cc3)n2)CC1 | 0 | -5 | 2 | -2 | 0 | 0
SMILES | USP28 inh | USP17 inh | USP10 inh | USP8 inh | USP7 inh | USP30 block
Cc1ccc(NC(=O)CCc2nc3sc4c(c3c(=O)[nH]2)CCCC4)cc1F | 0 | -4 | 3 | -11 | 8 | 4
CO\C=C(C(=O)OC)/C(C)=C\C=C\c1ccc2c(c1)O[C@@]1(CO2)O[C@H](C=C(C)C)OC1(C)C | -2 | -13 | -2 | -6 | 7 | -31
Nc1ccc2oc(-c3cccc(-c4nc5cc(N)ccc5o4)n3)nc2c1 | 48* | 53* | 37* | 73* | 30 | 68*
CC(C)CNc1ncnc2c1sc1nc(-c3ccccc3)c3c(c12)CCC3 | 8 | · | 0 | 39* | 3 | 17
CCOC(=O)c1ccc(Nc2nnc(C)c(=O)[nH]2)cc1 | -2 | -1 | 0 | -12 | 1 | -8
CC(C)c1ccc(OCC(=O)NCC2(N3CCN(C)CC3)CCCCC2)cc1 | 16 | -2 | 0 | -4 | -2 | 30*
O=C(CSc1nnc(CNC(=O)c2ccccc2F)o1)Nc1ccc(Br)cc1 | 8 | 33* | 2 | 3 | -6 | 0
CCCc1nc2sc3c(SCC(=O)N(c4ccccc4)c4ccccc4)ncnc3c2c2c1COC(C)(C)C2 | -3 | 5 | 1 | 0 | -2 | -2
Nc1ccc(F)c(NS(=O)(=O)c2ccccc2)c1 | 41* | 58* | -2 | 72* | 12 | -74
Cc1ccc(NC(=O)CC2C(=O)N(C3CCCC3)c3nc4ccccc4n32)cc1 (centres undefined) | 4 | 20 | 0 | 2 | -9 | 26
COc1ccc(NC(=O)Cn2cc(C(=O)c3ccccc3)c(=O)c3cc4c(cc32)OCCO4)cc1OC | -10 | 23 | 0 | 0 | 0 | -20
Cc1ccc2c(c1)-c1c(c(C(=O)N3CCN(c4ccccc4)CC3)nn1C)CS2 | -260 | -193 | -12 | -239 | -8 | i
Cc1ccc(NC(=O)N2CCC(c3nc(C(=O)N4CCCC4)c(C)o3)CC2)cc1 | 6 | 4 | 4 | 0 | 1 | 33*
Fc1cc(F)c2[nH]cc(-c3nnnn3-c3ccc4ccccc4c3)c2c1 | 45* | · | 31* | 55* | 25 | 71*
CC(C)CN1C[C@H]2CCN(C(=O)c3ccc(Cl)cc3)CC[C@H]2S1(=O)=O | -3 | 7 | 0 | 4 | -1 | 9
O=C(Nc1ncc2c(n1)-c1ccccc1CC2)C1CC1 | -15 | 56* | 0 | 1 | 2 | 8
COc1ccc(C)cc1NC(=O)Cn1c(C)cc(C)c1-c1nc(C(C)C)no1 | 7 | 24 | 1 | 14 | -11 | 31*
Cn1c(=O)c2ccc(C3CCN(C(=O)C4CCCC4)C3)nc2n(C)c1=O (centres undefined) | 5 | 11 | 0 | 12 | 4 | -1
Cc1ccc(CS(=O)(=O)c2cn(CC(=O)NCc3ccccc3)c3ccccc23)cc1 | -12 | -19 | 8 | 6 | 0 | -66
CCOc1ccc(-c2ccc3nnc(SCC(=O)Nc4cccc(C(C)=O)c4)n3n2)cc1 | 43* | 61* | 1 | 26 | 16 | 48*
CC(=O)N1CCC(Cc2cc(N3CC4(CCCCC4)OC3=O)ncn2)CC1 | 5 | -28 | -3 | -264 | -5 | 1
C#CCNC(=O)CC[C@H]1CNC(=O)[C@@H]2[C@@H](CCN2C2CCOCC2)N1C | 10 | -28 | 0 | -276 | 4 | -62
COc1ccc(-n2c(C)cc(C(=O)CSc3nncn3-c3ccccc3OC)c2C)cc1 | 30* | 34* | 2 | 10 | -1 | 2
CCN1CCN(CCNC(=O)c2cc3cn(C4CC4)cc3s2)CC1 | -19 | 2 | -9 | -10 | -10 | -144
